Source: PubChem BioAssay (EPA / NIEHS)
Records with an inconclusive call do not appear. Activity calls are given as the source filed them. The calls were made as follows, unless noted: active = hit-call score of the fitted dose curve at least 0.9, where 1 is the maximum; inconclusive = response in the unintended direction; inactive = score below 0.9.

Key:
[1] = Tanguay_ZF_120hpf_SNOU_legacy: (Legacy) Oregon State University Tanguay Lab 120 Hour Post-fertilization zebrafish Assay for Snout Malformation (AID 2283637)
Outline: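 Tropical 5D wild-type zebrafish embryos, dechorionated with pronase at 4 hpf, were exposed singly from 6 hpf to 120 hpf statically at 28C in 0.64% DMSO. Snout malformation was scored present/absent by brightfield microscopy, fitted against DMSO.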

[2] = Tanguay_ZF_120hpf_JAW_legacy: (Legacy) Oregon State University Tanguay Lab 120 Hour Post-fertilization zebrafish Assay for Jaw Malformation (AID 2283638);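 as to AC50: active means more embryos with jaw malformation than DMSO controls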
Outline: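 Wild-type 5D embryos, chorion removed at 4 hpf, dosed singly from 6 hpf; 28C static, sealed, foil-covered, to 120 hpf. Endpoint: jaw defect yes/no (brightfield); mortality excludes scoring.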

[3] = Tanguay_ZF_120hpf_OTIC_legacy: (Legacy) Oregon State University Tanguay Lab 120 Hour Post-fertilization zebrafish Assay for Otic Vesicle Malformation (AID 2283639)
Outline: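 Tropical 5D wild-type zebrafish embryos statically exposed in 0.64% DMSO at 28C until 120 hpf; 5uM trimethyltin chloride as positive control. Otic vesicle malformation scored present/absent by brightfield; dead embryos not scored; gain fitted versus DMSO.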

[4] = Tanguay_ZF_120hpf_PE_legacy: (Legacy) Oregon State University Tanguay Lab 120 Hour Post-fertilization zebrafish Assay for Pericardial Edema (AID 2283640)
Outline: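 Zebrafish larvae are exposed from early development to 120 hpf at 28C, with 0.64% DMSO final. Each surviving larva receives a yes/no pericardial edema call by brightfield imaging, analysed relative to the DMSO baseline.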

[5] = Tanguay_ZF_120hpf_BRAI_legacy: (Legacy) Oregon State University Tanguay Lab 120 Hour Post-fertilization zebrafish Assay for Brain Malformation (AID 2283641)
Outline: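 Static exposure of staged wild-type embryos until 120 hpf, kept at 28C with light excluded and final DMSO of 0.64% (vol/vol). Presence or absence of brain malformation was noted under brightfield; mortality precluded scoring.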

[6] = Tanguay_ZF_120hpf_SOMI_legacy: (Legacy) Oregon State University Tanguay Lab 120 Hour Post-fertilization zebrafish Assay for Somite Malformation (AID 2283647)
Outline: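 Somitogenesis defects are recorded as binary calls in whole larvae at 120 hpf after continuous static chemical exposure starting at 6 hpf in dechorionated 5D embryos. DMSO serves as negative control and baseline.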

[7] = Tanguay_ZF_120hpf_PIG_legacy: (Legacy) Oregon State University Tanguay Lab 120 Hour Post-fertilization zebrafish Assay for Pigmentation Malformation (AID 2283650)
Outline: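 Tropical 5D wild-type zebrafish embryos, dechorionated with pronase at 4 hpf, were exposed singly from 6 hpf to 120 hpf statically at 28C in sealed, dark plates with 0.64% DMSO; pigmentation scored present/absent by brightfield microscopy, fitted against DMSO.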

[8] = Tanguay_ZF_120hpf_CIRC_legacy: (Legacy) Oregon State University Tanguay Lab 120 Hour Post-fertilization zebrafish Assay for Circulatory Malformation (AID 2283651)
Outline: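 Dechorionated wild-type 5D zebrafish embryos, one per well, statically exposed from 6 to 120 hpf at 28C with 0.64% DMSO; circulatory malformation scored present/absent by brightfield microscopy at 120 hpf, dead embryos excluded.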

[9] = read-out: kallikrein-3 (KLK3), KLK3 (gene 354); experiment: LTEA_HepaRG_KLK3: Life Technologies and Expression Analysis (LTEA) Assay for kallikrein-3 (KLK3) using HepaRG (AID 2283652; active = hit-call score of the fitted dose curve at least 0.9, where 1 is the maximum; inactive = score below 0.9); settings: mRNA level, 48 h; actives raise or lower the signal
Outline: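 Differentiated human HepaRG cells in serum-free induction medium exposed 48 h in duplicate, eight-point half-log series from 100 uM in 0.5% DMSO. KLK3 mRNA by qRT-PCR, normalised to ACTB, GAPDH, POLR2A; bidirectional fit versus DMSO.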

[10] = read-out: solute carrier (SLC22A6), SLC22A6 (gene 9356); experiment: LTEA_HepaRG_SLC22A6: Life Technologies and Expression Analysis (LTEA) Assay for solute carrier (SLC22A6) using HepaRG (AID 2283653; active = hit-call score of the fitted dose curve at least 0.9, where 1 is the maximum; inactive = score below 0.9); settings: mRNA level, 48 h; actives raise or lower the signal
Outline: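 Gene-expression endpoint in HepaRG hepatic cells: duplicate 8-point concentration-response, highest 100 uM, 48 h treatment in serum-free medium with 0.5% DMSO. SLC22A6 expression measured by qRT-PCR, normalised to ACTB/GAPDH/POLR2A.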

[11] = Tanguay_ZF_120hpf_SWIM_legacy: (Legacy) Oregon State University Tanguay Lab 120 Hour Post-fertilization zebrafish Assay for Swim Bladder Malformation (AID 2283654);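 also: swim bladder malformation in each larva scored yes or no under brightfield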
Outline: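 Dechorionated Tropical 5D wild-type embryos, placed singly from 6 hpf, were statically exposed at 28C to 120 hpf with 0.64% DMSO final; swim bladder malformation was scored present/absent by brightfield microscopy, gain of signal relative to DMSO controls.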

[12] = Tanguay_ZF_120hpf_TRUN_legacy: (Legacy) Oregon State University Tanguay Lab 120 Hour Post-fertilization zebrafish Assay for Truncated Body (AID 2283655)
Outline: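 Single dechorionated zebrafish embryos received test chemical from 6 hpf in 0.64% DMSO, kept at 28C. At 120 hpf, brightfield inspection noted any truncated body.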

[13] = Tanguay_ZF_120hpf_NC_legacy: (Legacy) Oregon State University Tanguay Lab 120 Hour Post-fertilization zebrafish Assay for Notochord and Tail Malformation (AID 2283656)
Outline: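 Dechorionated Tropical 5D wild-type zebrafish embryos, one per well from 6 hpf, statically exposed to 120 hpf at 28C in 0.64% DMSO final. Notochord distortion scored present/absent by brightfield; dead embryos excluded.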

[14] = read-out: solute carrier (SLC10A1), SLC10A1 (gene 6554); experiment: LTEA_HepaRG_SLC10A1: Life Technologies and Expression Analysis (LTEA) Assay for solute carrier (SLC10A1) using HepaRG (AID 2283657; active = hit-call score of the fitted dose curve at least 0.9, where 1 is the maximum; inactive = score below 0.9); settings: mRNA level, 48 h; actives raise or lower the signal
Outline: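 Differentiated HepaRG cells were plated 48 h, then exposed in serum-free induction medium for 48 h to 8 concentrations (top 100 uM, half-log steps, 0.5% DMSO). SLC10A1 mRNA was quantified by qRT-PCR normalized to ACTB, GAPDH, POLR2A; bidirectional fit versus DMSO.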

[15] = read-out: matrix metalloproteinase-1 (MMP1), MMP1 (gene 4312); experiment: LTEA_HepaRG_MMP1: Life Technologies and Expression Analysis (LTEA) Assay for matrix metalloproteinase-1 (MMP1) using HepaRG (AID 2283658; active = hit-call score of the fitted dose curve at least 0.9, where 1 is the maximum; inactive = score below 0.9); settings: mRNA level, 48 h; actives raise or lower the signal
Outline: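 In this screen, human liver HepaRG cultures receive each chemical in duplicate for 48 h (top 100 uM, 0.5% DMSO). MMP1 expression is then quantified by TaqMan qRT-PCR with ACTB/GAPDH/POLR2A normalization.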

[16] = read-out: ABC Transporter (ABCB1), ABCB1 (gene 5243); experiment: CLD_ABCB1_6hr: CellzDirect (CLD) Gene Expression Assay for ABC Transporter (ABCB1) at 6 hours (AID 2283659);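 also: hits raise ABCB1 transcript above the DMSO vehicle baseline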
Outline: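 Primary human hepatocytes (two donor preparations) dosed daily for two days with chemicals at multiple concentrations, 0.2% DMSO vehicle; harvested 6 h post-dose. ABCB1 mRNA induction quantified by qNPA chemiluminescence; gain-of-signal fitted versus DMSO.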

[17] = read-out: Broad substrate specificity ATP-binding cassette transporter ABCG2 (Homo sapiens) (UniProt Q9UNQ0); experiment: CLD_ABCG2_6hr: CellzDirect (CLD) Gene Expression Assay for ABC Transporter (ABCG2) at 6 hours (AID 2283660)
Outline: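 Primary human hepatocytes dosed daily with chemicals at multiple concentrations (0.2% DMSO vehicle), harvested 6 h after dosing. ABCG2 mRNA induction read by quantitative nuclease protection assay (qNPA) chemiluminescence; gain of signal fitted against DMSO baseline.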

[18] = read-out: xenobiotic metabolism (CYP1A1), CYP1A1 (gene 1543); experiment: CLD_CYP1A1_6hr: CellzDirect (CLD) Gene Expression Assay for xenobiotic metabolism (CYP1A1) at 6 hours (AID 2283661);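 as to AC50: potency for transcript induction above DMSO vehicle baseline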
Outline: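 Primary human hepatocytes from two donors, compound versus 0.2% DMSO vehicle. CYP1A1 mRNA measured 6 h after dosing by quantitative nuclease protection assay with chemiluminescent read-out; induction fitted relative to DMSO, cytotoxicity flagged by microscopy.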

[19] = Tanguay_ZF_120hpf_PFIN_legacy: (Legacy) Oregon State University Tanguay Lab 120 Hour Post-fertilization zebrafish Assay for Pectoral Fin Malformation (AID 2283648);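 also: each larva judged yes or no for fin defect by brightfield with dead larvae skipped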
Outline: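 Tropical 5D wild-type embryos, dechorionated with pronase at 4 hpf, were placed singly in wells at 6 hpf and statically exposed until 120 hpf at 28C, sealed and dark, with 0.64% (vol/vol) final DMSO; pectoral fin malformation scored present/absent.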

[20] = Tanguay_ZF_120hpf_CFIN_legacy: (Legacy) Oregon State University Tanguay Lab 120 Hour Post-fertilization zebrafish Assay for Caudal Fin Malformation (AID 2283649)
Outline: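 Single dechorionated 5D wild-type embryos are dosed at 6 hpf (final DMSO 0.64%) and held statically at 28C. Caudal fin malformation is recorded as present or absent at 120 hpf under brightfield, excluding dead embryos.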

Measured: AC50

Broad substrate specificity ATP-binding cassette transporter ABCG2 (Homo sapiens), sequence (Q9UNQ0 whole entry, looked up): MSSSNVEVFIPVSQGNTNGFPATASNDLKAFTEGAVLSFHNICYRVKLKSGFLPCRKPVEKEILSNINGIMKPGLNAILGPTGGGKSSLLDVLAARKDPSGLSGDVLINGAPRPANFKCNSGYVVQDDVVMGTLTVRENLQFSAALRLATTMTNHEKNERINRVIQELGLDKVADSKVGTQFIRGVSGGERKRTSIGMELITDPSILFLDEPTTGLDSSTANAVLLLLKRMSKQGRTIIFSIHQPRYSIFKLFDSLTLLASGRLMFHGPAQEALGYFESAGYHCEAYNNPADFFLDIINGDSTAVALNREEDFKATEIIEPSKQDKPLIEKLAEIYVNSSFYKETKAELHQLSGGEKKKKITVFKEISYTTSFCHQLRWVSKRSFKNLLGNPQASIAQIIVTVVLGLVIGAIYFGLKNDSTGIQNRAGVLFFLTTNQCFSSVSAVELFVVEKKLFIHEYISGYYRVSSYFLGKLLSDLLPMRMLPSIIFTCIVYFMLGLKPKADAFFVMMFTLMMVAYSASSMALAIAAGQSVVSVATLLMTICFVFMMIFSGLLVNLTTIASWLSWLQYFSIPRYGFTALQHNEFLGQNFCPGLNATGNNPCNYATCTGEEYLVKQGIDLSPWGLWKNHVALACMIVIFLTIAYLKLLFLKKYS

CCOP(=S)(Oc1cnc(C(C)(C)C)nc1)OC(C)C (configuration not stated)
active: [14] 16.5 µM | [18] 2.24 µM
not listed: [19] | [20]
inactive: all other assays above

CCNc1nc(Cl)nc(NC(C)(C)C#N)n1
inactive: [1] | [4] | [5] | [19] | [20] | [7] | [8] | [11] | [12] | [13] | [16]

CCOP(=S)(OCC)SCCSCC
active: [18] 4.01 µM
not listed: [6] | [7] | [9] | [10] | [14] | [15]
inactive: all other assays above

CCCCOC(=O)[C@@H](C)Oc1ccc(Oc2ccc(C#N)cc2F)cc1
inactive: [1] | [2] | [4] | [20] | [7] | [12] | [13] | [16]

CCCCN(CC)c1c([N+](=O)[O-])cc(C(F)(F)F)cc1[N+](=O)[O-]
not listed: [6] | [7] | [9] | [12] | [19]
inactive: all other assays above

Nc1nc(N)nc(NC2CC2)n1
inactive: [1] | [2] | [3] | [6] | [19] | [20] | [7] | [8] | [11] | [12] | [16]

Cc1nn(-c2cc(NS(C)(=O)=O)c(Cl)cc2Cl)c(=O)n1C(F)F
not listed: [9] | [10] | [13] | [14] | [15] | [18] | [19] | [20]
inactive: all other assays above

CNC(=O)ON=C(C)SC
active: [2] 39.5 µM
not listed: [6] | [9] | [10] | [14] | [15] | [18]
inactive: all other assays above

CN1COCN(Cc2cnc(Cl)s2)C1=N[N+](=O)[O-]
not listed: [6] | [9] | [10] | [14] | [15] | [18] | [19] | [20]
inactive: all other assays above

Cc1cc(C2CC2)nc(Nc2ccccc2)n1
inactive: [1] | [2] | [3] | [4] | [5] | [20] | [8] | [11] | [12] | [17]

O=c1ccc(=O)[nH][nH]1
active: [13] 41.6 µM
not listed: [1] | [8] | [9] | [10] | [14] | [15] | [18] | [19]
inactive: all other assays above

CCc1cccc(C)c1N(C(=O)CCl)C(C)COC (configuration not stated)
not listed: [2] | [9] | [10] | [14] | [15] | [18]
inactive: all other assays above

CC1(C(=O)Nc2ccc(O)c(Cl)c2Cl)CCCCC1
not listed: [3] | [18] | [19]
inactive: all other assays above

O=[N+]([O-])c1cc(C(F)(F)F)c(Cl)c([N+](=O)[O-])c1Nc1ncc(C(F)(F)F)cc1Cl
inactive: [1] | [2] | [3] | [4] | [5] | [19] | [20] | [7] | [8] | [11] | [12]

CC(=NC#N)N(C)Cc1ccc(Cl)nc1
not listed: [4] | [9] | [10] | [14] | [15] | [16] | [18] | [19]
inactive: all other assays above

CC(C)=CC1C(C(=O)OCN2C(=O)C3=C(CCCC3)C2=O)C1(C)C (configuration not stated)
not listed: [3] | [7] | [9] | [10] | [13] | [14] | [15] | [19]
inactive: all other assays above

COc1cc(OC)nc(Sc2cccc(Cl)c2C(=O)O)n1
not listed: [6] | [9] | [10] | [14] | [15] | [18]
inactive: all other assays above

CC[C@H](C)[C@H]1O[C@]2(C=C[C@@H]1C)C[C@@H]1C[C@@H](C/C=C(\C)[C@@H](O[C@H]3C[C@H](OC)[C@@H](O[C@H]4C[C@H](OC)[C@@H](NC)[C@H](C)O4)[C@H](C)O3)[C@@H](C)/C=C/C=C3\CO[C@@H]4[C@H](O)C(C)=C[C@@H](C(=O)O1)[C@]34O)O2
active: [14] 5 µM | [17] 29.5 µM
not listed: [6] | [7] | [16] | [18] | [19] | [20]
inactive: all other assays above

N#CSCSC#N
inactive: [1] | [3] | [4] | [6] | [20] | [8] | [11] | [12] | [13] | [16] | [17]
